Test results as given in PubChem BioAssay AID743318 (Broad Institute, 2014).
Measured potencies and affinities stand elsewhere. Calls of active or inactive are those of the source.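 How the source made its calls: active means cytotoxic signal drop whose half-maximal concentration is at most twice the top valid dose; inconclusive means flat drop between 30% and 70%, or poor fit; inactive means the rest.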

Assay: loss of A549 viability via ATP – cell-based, plate reader, dry powder, set 7, cytotoxicity control, dose response (AID 743318)
Conditions: CellTiter-Glo ATP luminescence, 72 h; series mostly up to 26 µM
In the case of `COc1cccc(OCCn2c(=S)[nH]c3ccccc32)c1`, the outcome is reported as “inactive”. In the case of `Cc1ccc(C(C)C)c(OCCn2c(=S)[nH]c3ccc(Cl)cc32)c1`, the outcome is reported as “inactive”. With `Fc1ccc(OCCn2c(=S)[nH]c3ccccc32)cc1` the outcome was “inactive”. For `CC(C)(C)c1ccccc1OCCn1c(=S)[nH]c2ccccc21`, the outcome was “inactive”. With `Cc1ccc(OCCn2cnc3ccccc32)cc1` the outcome was “inactive”. With `COc1ccccc1OCCn1c(=S)[nH]c2ccccc21` the outcome was “inactive”. For `O=c1[nH]c2ccccc2n1CCOc1ccccc1`, the outcome was “inactive”. In the case of `S=c1[nH]c2cc(Cl)ccc2n1CCOc1ccccc1`, the outcome is reported as “inactive”. With `Cc1ccc(C(C)C)c(OCCn2c(=S)[nH]c3cccc(Cl)c32)c1` the outcome was “inactive”. For `S=c1[nH]c2ccccc2n1CCOc1ccccc1`, the outcome was “inactive”. With `Cc1ccccc1OCCn1c(=S)[nH]c2ccccc21` the outcome was “inactive”. For `Cc1cccc(OCCn2c(=S)[nH]c3ccc(C(F)(F)F)cc32)c1`, the outcome was “inactive”. For `Cc1ccc(OCCn2c(=S)[nH]c3ccccc32)cc1`, the outcome was “inactive”. With `Cc1ccc(OCCn2c(SCCO)nc3ccccc32)c(C(C)C)c1` the outcome was “inactive”. For `Cc1ccc(OCCn2cnc3ccccc32)c(C(C)C)c1`, the outcome was “inactive”. With `COc1ccc(OCCn2c(=S)[nH]c3ccccc32)cc1` the outcome was “inactive”. In the case of `CC(C)c1ccc(OCCn2c(=S)[nH]c3ccccc32)cc1`, the outcome is reported as “inactive”. For `Cc1ccc(C(C)C)c(OCCn2c(=S)[nH]c3ccccc32)c1`, the outcome was “inactive”. In the case of `Cc1ccc(OCCn2c(C)nc3ccccc32)cc1`, the outcome is reported as “inactive”. For `Cc1ccc2c(c1)[nH]c(=S)n2CCOc1ccccc1`, the outcome was “inactive”. In the case of `S=c1[nH]c2cccc(Cl)c2n1CCOc1ccccc1`, the outcome is reported as “inactive”.
